# Columns and labels:
# Settings in all cases: 0.5 µM; time after treatment 48 h; PC9 signalome
# PC9 [1] = assay: AKT reporter activity score (signed KS statistic vs DMSO) (signed KS statistic (-1 to 1)); higher = stronger activation of the pathway reporter relative to DMSO
# PC9 [2] = assay: RAR reporter activity score (signed KS statistic vs DMSO) (signed KS statistic (-1 to 1)); higher = stronger activation of the pathway reporter relative to DMSO
# PC9 [3] = assay: PKC reporter activity score (signed KS statistic vs DMSO) (signed KS statistic (-1 to 1)); higher = stronger activation of the pathway reporter relative to DMSO
# PC9 [4] = assay: PKA reporter activity score (signed KS statistic vs DMSO) (signed KS statistic (-1 to 1)); higher = stronger activation of the pathway reporter relative to DMSO
# PC9 [5] = assay: p38 reporter activity score (signed KS statistic vs DMSO) (signed KS statistic (-1 to 1)); higher = stronger activation of the pathway reporter relative to DMSO
# PC9 [6] = assay: HIF reporter activity score (signed KS statistic vs DMSO) (signed KS statistic (-1 to 1)); higher = stronger activation of the pathway reporter relative to DMSO
# PC9 [7] = assay: ERK reporter activity score (signed KS statistic vs DMSO) (signed KS statistic (-1 to 1)); higher = stronger activation of the pathway reporter relative to DMSO
# PC9 [8] = assay: JNK reporter activity score (signed KS statistic vs DMSO) (signed KS statistic (-1 to 1)); higher = stronger activation of the pathway reporter relative to DMSO
# PC9 [9] = assay: WNT reporter activity score (signed KS statistic vs DMSO) (signed KS statistic (-1 to 1)); higher = stronger activation of the pathway reporter relative to DMSO
# PC9 [10] = assay: NFkB reporter activity score (signed KS statistic vs DMSO) (signed KS statistic (-1 to 1)); higher = stronger activation of the pathway reporter relative to DMSO
# PC9 [11] = assay: YAP/TAZ reporter activity score (signed KS statistic vs DMSO) (signed KS statistic (-1 to 1)); higher = stronger activation of the pathway reporter relative to DMSO
smiles,measurement,setting,value
CC[C@@H]1/C=C/C=C/C[C@H](C)[C@H](O)[C@](C)(O)C(=O)[C@H](C)[C@@H](O)[C@H](C)C(=O)[C@H](C)[C@@H](O)[C@H](C)/C=C/C(=O)O[C@H]2[C@@H](C)[C@@H](CC1)O[C@@]1(CC[C@@H](C)[C@@H](C[C@H](C)O)O1)[C@@H]2C [Oligomycin A],AKT reporter activity score,PC9 [1],-0.252
same,RAR reporter activity score,PC9 [2],0.0549
same,PKC reporter activity score,PC9 [3],0.0686
same,PKA reporter activity score,PC9 [4],-0.0505
same,p38 reporter activity score,PC9 [5],-0.305
same,HIF reporter activity score,PC9 [6],0.335
same,ERK reporter activity score,PC9 [7],0.114
same,JNK reporter activity score,PC9 [8],0.0667
same,WNT reporter activity score,PC9 [9],0.138
same,NFkB reporter activity score,PC9 [10],0.0911
same,YAP/TAZ reporter activity score,PC9 [11],0.161

# Reference: the supplement of paper PMC9117331
